Assay outcomes (PubChem)
VP16 counter: VP16 counterscreen qHTS for inhibitors of ROR gamma transcriptional activity. Drosophila S2 Gal4-VP16 UAS-luciferase, luminescence, 20 h. Potency, µM (series often up to 53.6 µM), without a hit: at the highest dose activity, negative = inhibition, hits mostly inhibitors. 310,000 compounds, 3.5% hits. AID 2546, 2010;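 note: Gal4-VP16 expression switched on by copper sulfate through the metallothionein promoter; nearly all actives have a fitted effect of over 50% in size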
Tau ThT inhib: qHTS for Inhibitors of Tau Fibril Formation, Thioflavin T Binding; Microtubule-associated protein tau (Homo sapiens), P10636; recombinant tau K18 P301L, heparin-induced fibrillization, ThT fluorescence; Potency, µM (top dose mostly 57.4 µM), for the others: at the highest dose activity, negative = inhibition, usual class: inhibitors; 270,000 compounds, 2.1% hits; note: nearly all actives have a fitted effect of over 55% in size
Target sequence (P10636 561-689 P618L limits assumed): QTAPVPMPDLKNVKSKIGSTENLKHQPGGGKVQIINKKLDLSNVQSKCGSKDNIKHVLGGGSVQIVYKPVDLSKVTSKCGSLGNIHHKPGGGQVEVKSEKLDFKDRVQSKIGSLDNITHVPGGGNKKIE
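Aggregation was driven by heparin (20 uM final) acting on recombinant tau […] bearing P301L in 100 mM sodium acetate pH 7; fibrils were detected with Thioflavin T.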
Tau FP inhib: qHTS for Inhibitors of Tau Fibril Formation, Fluorescence Polarization; Microtubule-associated protein tau (Homo sapiens), P10636; K18 P301L tau heparin fibrillization, Alexa594 FP, 6 h; Potency, µM (titrated, usually from 57.7 µM), inactives show top-dose activity, negative = inhibition, actives largely listed as inhibitors; 280,000 compounds, 0.39% hits; AID 1468, 2008; note: nearly all actives have a fitted effect of over 55% in size
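Quantitative HTS format: compounds meet 15 uM recombinant K18 P301L tau and Alexa 594-tau tracer in 100 mM sodium acetate pH 7; 20 uM heparin triggers fibrillization at 37 C over 6 hr; FP gives the signal.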
RORg inh: qHTS for inhibitors of ROR gamma transcriptional activity; Drosophila S2 Gal4-RORgamma UAS-luciferase reporter, 20 h; Potency, µM (highest dose often 53.6 µM), without a hit: top-dose activity change, negative = inhibition, actives largely listed as inhibitors; 310,000 compounds, 5.4% hits; AID 2551, 2010; note: nearly all actives have a fitted effect of over 60% in size
Target sequence (P51450 whole entry, looked up, the tested form may be a part): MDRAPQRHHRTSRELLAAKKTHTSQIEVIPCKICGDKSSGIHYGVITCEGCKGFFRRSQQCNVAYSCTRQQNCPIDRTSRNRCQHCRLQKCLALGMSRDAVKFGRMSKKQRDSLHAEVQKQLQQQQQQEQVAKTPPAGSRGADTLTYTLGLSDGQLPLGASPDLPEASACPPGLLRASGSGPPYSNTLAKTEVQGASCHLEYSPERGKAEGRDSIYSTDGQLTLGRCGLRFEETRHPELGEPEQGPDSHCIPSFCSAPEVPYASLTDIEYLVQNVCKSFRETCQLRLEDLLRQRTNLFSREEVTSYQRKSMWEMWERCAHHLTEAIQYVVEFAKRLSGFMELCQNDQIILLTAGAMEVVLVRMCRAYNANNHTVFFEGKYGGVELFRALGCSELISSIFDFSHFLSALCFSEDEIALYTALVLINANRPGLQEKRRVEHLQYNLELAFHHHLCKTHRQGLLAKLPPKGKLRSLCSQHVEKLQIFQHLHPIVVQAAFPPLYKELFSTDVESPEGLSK
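In this cell-based reporter format, copper sulfate (700 uM final) drives Gal4–ROR gamma fusion expression from a metallothionein promoter in Drosophila Schneider cells; compounds preincubated 1 hr, reporter read after 20 hr at ambient temperature.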
Tau fluor counter: Counterscreen qHTS for Inhibitors of Tau Fibril Formation, Fluorescence Polarization | tau K18 P301L (four-repeat tau fragment) Alexa594 fluorescence, heparin fibrillization | Potency, µM (doses to about 57.7 µM), for inactives: at the highest dose activity change, negative = decrease | 280,000 compounds, 0.93% hits | AID 1463, 2008; note: nearly all actives have a fitted effect of over 55% in size
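Human K18 P301L tau (15 uM unlabeled plus 0.24 uM Alexa 594-labeled, final) in 100 mM sodium acetate pH 7 was mixed with compound and 20 uM heparin and incubated 6 hr at 37 C.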
Starred values were filed as active, the others as inactive; ! = not active in a repeat; [ ] = dose if it differs, or a comment. Hits are enriched below; roughly 7.3% of the tested compounds scored in any of these assays. Calls come from the whole dose curve; as a rule, active = well fitted curve in the direction sought with a large enough effect; inconclusive = small, poorly fitted or top-dose-only effect, or another doubt; inactive = no such curve, though single readings can be large; an effect the other way counts as inactive or inconclusive. % is set by controls: 0 for no effect and ±100 for the full control effect; potency is the fitted concentration of half-maximal effect.

Results for CC(C)(C)C(=O)Nc1ccc(C(=O)Nc2cccc(Oc3ccc(C(=O)O)c(C(=O)O)c3)c2)cc1 ?
VP16 counter: 11µM*; RORg inh: inconclusive

How did COc1ccccc1NS(=O)(=O)c1ccc2oc(=S)[nH]c2c1 do in these assays?
VP16 counter: -2%; Tau ThT inhib: -9%; Tau FP inhib: 2%; RORg inh: -2%; Tau fluor counter: -6%

What do the screens show for `Cn1c(CSCc2ccc(Cl)c(Cl)c2)n[nH]c1=S`?
VP16 counter: 4µM*; Tau ThT inhib: -2%; Tau FP inhib: 4%; RORg inh: 5.6µM*; Tau fluor counter: -1%

Results for COc1ccc(-c2nonc2NC(=O)c2ccco2)cc1OC ?
VP16 counter: -5%; RORg inh: -4%

How did N#C/C(=N\Nc1ccccc1Cl)C(=O)c1ccccc1 do in these assays?
VP16 counter: -13%; Tau ThT inhib: 20µM*; Tau FP inhib: inconclusive; RORg inh: inconclusive; Tau fluor counter: -22%

What do the screens show for `Cc1nn(Cc2n[nH]c(=S)n2Cc2ccccc2)c(C)c1Cl`?
VP16 counter: 20µM*; Tau ThT inhib: -12%; Tau FP inhib: -12%; RORg inh: 5.6µM*; Tau fluor counter: -19%

What do the screens show for `Cc1ccc(O)c(-c2n[nH]c3c2C(c2ccc(F)cc2)N(Cc2ccco2)C3=O)c1` (configuration not stated)?
Tau ThT inhib: inconclusive; Tau FP inhib: 4%; Tau fluor counter: 14µM*[quencher]

What do the screens show for `Cc1cc(C(=O)CCl)c(C)n1CCc1ccc(F)cc1`?
VP16 counter: -86%; Tau ThT inhib: -10%; Tau FP inhib: 4%; RORg inh: inconclusive; Tau fluor counter: -4%

How did Cc1ccc(C(=O)Nc2ncc(C)s2)s1 do in these assays?
VP16 counter: inconclusive; RORg inh: 7.1µM*

What do the screens show for `CC(C)c1ccc(OC(=O)NCCO)cc1`?
VP16 counter: 25%; Tau ThT inhib: -13%; Tau FP inhib: -4%; RORg inh: 37%; Tau fluor counter: -10%

What do the screens show for `O=c1cc(CSc2nc(NCc3ccccc3)c3ccccc3n2)nc2ccc(Cl)cn12`?
VP16 counter: 21%; Tau ThT inhib: -12%; Tau FP inhib: 3%; RORg inh: 4.5µM*; Tau fluor counter: -14%

How did CC(C)c1ccc(NC(=O)c2ccc3c(c2)C(=O)N(Cc2cccnc2)C3=O)cc1 do in these assays?
VP16 counter: 18µM*; RORg inh: inconclusive

What do the screens show for `COc1cc(CCCN2C(=S)NC[C@@H]2CCCCN)cc(OC)c1OC`?
VP16 counter: 2%; Tau ThT inhib: 0%; Tau FP inhib: 4%; RORg inh: 14%; Tau fluor counter: -1%

Results for O=C(CN1C(=O)c2ccccc2S1(=O)=O)c1ccc(F)c(F)c1 ?
VP16 counter: 11µM*; RORg inh: 10µM*

Results for CC#CC(C)C(OCOC)C(CC(C)Cc1cc(Br)cc(OCc2ccccc2)c1OC)OC (configuration not stated) ?
VP16 counter: -5%[10 µM]; Tau ThT inhib: 6%[11.5 µM]; Tau FP inhib: -3%[11.6 µM]; RORg inh: 2%[10 µM]; Tau fluor counter: 6%[11.6 µM]

Results for CC(=C/c1ccccc1)/C=N/n1c(C)n[nH]c1=S ?
VP16 counter: 6.3µM*; RORg inh: 8.9µM*

How did CCOc1ccc(NC(C)c2cc(Cl)ccc2O)cc1 (configuration not stated) do in these assays?
VP16 counter: -17%; Tau ThT inhib: 4%; Tau FP inhib: 10%; RORg inh: -9%; Tau fluor counter: -22%

How did COc1ccc(-c2cc(C(=O)OCC(=O)c3ccc(C)c([N+](=O)[O-])c3)c3ccccc3n2)cc1 do in these assays?
VP16 counter: inconclusive; Tau ThT inhib: 7%; Tau FP inhib: -5%; RORg inh: 1%; Tau fluor counter: 0%

How did CCc1c(C)nc2nc(SCc3ccccc3Cl)[nH]n2c1=O do in these assays?
VP16 counter: 25µM*; RORg inh: inconclusive

Results for COc1ccc(-c2c(C(F)(F)F)nn(C)c2NC(C)=O)cc1 ?
VP16 counter: 1%; Tau FP inhib: -4%; RORg inh: 26%; Tau fluor counter: -2%

Results for COc1ccc(/C(C)=N/NC(=S)NCCc2ccccc2)c(O)c1 ?
VP16 counter: 7.1µM*; RORg inh: 5µM*

Results for Cc1cccc(Cn2nc(C(C)(C)C)cc2C(=O)Nc2ccc(F)cc2)c1 ?
VP16 counter: -6%; Tau FP inhib: -12%; RORg inh: 0%; Tau fluor counter: -26%

Results for COc1ccccc1NC(=S)NCc1ccc(S(N)(=O)=O)cc1 ?
VP16 counter: -16%; Tau ThT inhib: -1%; Tau FP inhib: -11%; RORg inh: -22%; Tau fluor counter: -5%

What do the screens show for `C=C(Br)Cn1c(CC(C)C)nc2ccccc21`?
VP16 counter: -6%; Tau ThT inhib: -4%; Tau FP inhib: -3%; RORg inh: 35µM*; Tau fluor counter: -1%

How did O=c1c2ccccc2nc(-c2ccc([N+](=O)[O-])cc2)n1O do in these assays?
VP16 counter: 4µM*; Tau ThT inhib: -9%; Tau FP inhib: -6%; RORg inh: 4%; Tau fluor counter: -4%

Results for CCCCn1c2ccccc2c2nnc(SCC(=O)Nc3ccc(NC(C)=O)cc3)nc21 ?
Tau ThT inhib: -4%; Tau FP inhib: inconclusive; Tau fluor counter: -14%

What do the screens show for `N#CCc1ccc(NC(=O)/C=C/c2ccc([N+](=O)[O-])o2)cc1`?
VP16 counter: -15%; Tau ThT inhib: 11µM*; Tau FP inhib: inconclusive; RORg inh: -15%; Tau fluor counter: -29%

What do the screens show for `CC(C)C(=O)NC(c1cccs1)c1cc([N+](=O)[O-])c2cccnc2c1O` (configuration not stated)?
VP16 counter: 3.5µM*; Tau ThT inhib: 14µM*; Tau FP inhib: -7%; RORg inh: 3.2µM*; Tau fluor counter: -22%

Results for COC(=O)CCCC1=CC2=CC(=O)C(C)(OC(=O)c3cccs3)C(=O)C2=CN1Cc1ccccc1 (configuration not stated) ?
VP16 counter: 7%; Tau ThT inhib: 13µM*!; Tau FP inhib: inconclusive; RORg inh: -16%; Tau fluor counter: -5%[11.6 µM]

What do the screens show for `CCOC(=O)c1ccc(NC(=O)NNS(=O)(=O)c2cc(OC)ccc2OC)cc1`?
VP16 counter: 5%; RORg inh: -33%

Results for O=C(CSc1nc(N2CCCCC2)nc(N2CCCCC2)n1)N1CCc2ccccc21 ?
VP16 counter: -1%; Tau ThT inhib: -4%; Tau FP inhib: 9%; RORg inh: -7%; Tau fluor counter: 7%
